Consider 40 compounds from PubChem BioAssay (NCATS).

Records with an inconclusive call do not appear. Entries that show only a call come without a potency. Calls of active or inactive are those of the source. Calls come from the whole dose curve; as a rule, active = well fitted curve in the direction sought with a large enough effect; inconclusive = small, poorly fitted or top-dose-only effect, or another doubt; inactive = no such curve, though single readings can be large; an effect the other way counts as inactive or inconclusive.

Glutathione peroxidase 1 (Homo sapiens), sequence (P07203 whole entry, looked up): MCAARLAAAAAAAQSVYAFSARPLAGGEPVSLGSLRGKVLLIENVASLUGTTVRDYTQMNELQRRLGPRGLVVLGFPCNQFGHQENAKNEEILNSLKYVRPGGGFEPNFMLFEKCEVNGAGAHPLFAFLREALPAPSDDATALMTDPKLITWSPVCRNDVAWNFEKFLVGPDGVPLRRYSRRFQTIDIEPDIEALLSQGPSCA

Tested on in the first experiment: not listed separately
The experiment can be described thus: Primary qHTS for inhibitors of nuclear receptor binding SET domain protein 2 (NSD2) in an isogenic RCH-ACV NSD2 p.E1099K mutant (9B) (AID 1645876). Note: potency is the fitted concentration of half-maximal effect; nearly all actives have a fitted effect of over 70% in size. As to conditions: RCH-ACV NSD2 E1099K (9B) viability, CellTiter-Glo, 72 h; series mostly up to 44.9 µM. For orientation: In qHTS, concentration-response curves come from the screen itself.
In the case of `CC1=CC2/C=C(\C)CCC(O)C(O)C(O)CC(=O)C23C(=O)NC(CC(C)C)C3C1C` (centres undefined), the Potency was 4.47 µM (active).

For the compound `O=C(NCCN1CCC2(CC1)C(=O)NCN2c1cccc(F)c1)c1ccc2ccccc2c1`, the Potency is 9.16 µM (active).

`CN(C(=O)CN1C(=O)COc2cc(Cl)c(Cl)cc21)[C@@H](CN1CCCC1)c1ccc(-c2cccc(C(N)=O)c2)cc1`: the Potency was 8.17 µM (active).

Tested on in a further experiment: not listed separately
The experiment can be described thus: Primary qHTS for inhibitors of nuclear receptor binding SET domain protein 2 (NSD2) in an RCH-ACV wild type WT cells (2C) (AID 1645877). Note: potency is the fitted concentration of half-maximal effect; nearly all actives have a fitted effect of over 70% in size. As to conditions: RCH-ACV (leukaemia line) NSD2 WT (2C) viability, CellTiter-Glo, 72 h; series mostly up to 44.9 µM.
For the compound `C=CC(C)(C)C12C=C(O)C(=O)N3/C(=C\c4cnc[nH]4)C(=O)NC31N(OC)c1ccccc12` (centres undefined), the Potency was 10 µM (active).

For the compound `CC1=CC2/C=C(\C)CCC(O)C(O)C(O)CC(=O)C23C(=O)NC(CC(C)C)C3C1C` (centres undefined), the Potency was 3.17 µM (active).

As to `O=C(NCCN1CCC2(CC1)C(=O)NCN2c1cccc(F)c1)c1ccc2ccccc2c1`, the Potency was 9.16 µM (active).

The next experiment addresses Glutathione peroxidase 1 (Homo sapiens) (UniProt P07203). The experiment can be described thus: Primary qHTS Assay for Inhibitors of Recombinant Selenoprotein Glutathione Peroxidase 1 (GPX1) (AID 1845191). Note: nearly all actives have a fitted effect of over 65% in size. As to conditions: recombinant GPX1, GR-coupled NADPH fluorescence, 15 min; series mostly up to 48.8 µM. A digest of the protocol:
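Recombinant GPX1 (10 nM final) was preincubated with compound for 30 min at room temperature, then reacted with 1 mM GSH, 0.5 mM CHP, 0.5 mM NADPH and 100 nM glutathione reductase; NADPH fluorescence (340/450 nm) was read at 0 and 15 min.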
For the compound `C=CC(C)(C)C12C=C(O)C(=O)N3/C(=C\c4cnc[nH]4)C(=O)NC31N(OC)c1ccccc12` (centres undefined), the Potency entry was “inactive”.

Consider `FC(F)(F)c1ccc(N2CCNCC2)nc1Cl`, for which the Potency result is “inactive”.

As for `CC1=CC2/C=C(\C)CCC(O)C(O)C(O)CC(=O)C23C(=O)NC(CC(C)C)C3C1C` (centres undefined), the Potency result is “inactive”.

As to `C[C@@H](CN1CCC(n2c(=O)[nH]c3cc(Br)ccc32)CC1)NC(=O)[C@@H]1C[C@H]1c1ccccc1`, the Potency result was “inactive”.

`CN(C(=O)CN1C(=O)COc2cc(Cl)c(Cl)cc21)[C@@H](CN1CCCC1)c1ccc(-c2cccc(C(N)=O)c2)cc1`: the Potency entry is “inactive”.

Another experiment deals with Phospholipid hydroperoxide glutathione peroxidase GPX4 (Homo sapiens) (UniProt P36969). The experiment can be described thus: Primary qHTS Assay for Inhibitors of Recombinant Selenoprotein Glutathione Peroxidase 4 (GPX4) (AID 1845192). Note: nearly all actives have a fitted effect of over 65% in size. As to conditions: recombinant GPX4, GR-coupled NADPH fluorescence, 15 min; series mostly up to 50 µM. An outline of the steps: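 GR-coupled readout: 100 nM GR, 1 mM GSH, 0.5 mM NADPH; NADPH fluorescence (ex 340/em 450 nm) read at t=0 and after 15 min RT. GPX4 200 nM, preincubated 30 min with compound; substrate 0.5 mM CHP.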
Phospholipid hydroperoxide glutathione peroxidase GPX4 (Homo sapiens), sequence (P36969 whole entry, looked up): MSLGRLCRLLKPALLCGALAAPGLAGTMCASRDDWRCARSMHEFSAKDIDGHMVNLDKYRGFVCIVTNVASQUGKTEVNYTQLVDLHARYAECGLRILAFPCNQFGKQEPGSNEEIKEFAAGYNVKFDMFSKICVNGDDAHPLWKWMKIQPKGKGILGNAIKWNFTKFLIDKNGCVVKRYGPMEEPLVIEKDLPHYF
Take `CC1=CC2/C=C(\C)CCC(O)C(O)C(O)CC(=O)C23C(=O)NC(CC(C)C)C3C1C` (centres undefined): the Potency entry was “inactive”.

In the case of `C[C@@H](CN1CCC(n2c(=O)[nH]c3cc(Br)ccc32)CC1)NC(=O)[C@@H]1C[C@H]1c1ccccc1`, the Potency entry was “inactive”.

On to `O=C(NCCN1CCC2(CC1)C(=O)NCN2c1cccc(F)c1)c1ccc2ccccc2c1`, for which the Potency entry is “inactive”.

Another experiment has as its target Luciferin 4-monooxygenase (Photinus pyralis) (UniProt P08659). The experiment can be described thus: Primary firefly luciferase (FLuc) qHTS assay for identification of artifact compounds. (AID 1845220). Note: nearly all actives have a fitted effect of over 60% in size. As to conditions: purified firefly luciferase, luminescence, 5 min; series mostly up to 54.1 µM. An outline of the steps: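 qHTS, 15 min compound preincubation with substrate (10 uM luciferin, 10 uM ATP) at RT, then 10 nM FLuc; 5 min; luminescence; % inhibition vs no-enzyme/DMSO controls, 4-parameter Hill fit.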
Regarding `C=CC(C)(C)C12C=C(O)C(=O)N3/C(=C\c4cnc[nH]4)C(=O)NC31N(OC)c1ccccc12` (centres undefined), the outcome was “inactive [at 25.7 µM]”.

As to `FC(F)(F)c1ccc(N2CCNCC2)nc1Cl`, the call was inactive.

Regarding `CC1=CC2/C=C(\C)CCC(O)C(O)C(O)CC(=O)C23C(=O)NC(CC(C)C)C3C1C` (centres undefined), the outcome was “inactive [at 25.7 µM]”.

For the compound `C[C@@H](CN1CCC(n2c(=O)[nH]c3cc(Br)ccc32)CC1)NC(=O)[C@@H]1C[C@H]1c1ccccc1`, the result was inactive.

Regarding `O=C(NCCN1CCC2(CC1)C(=O)NCN2c1cccc(F)c1)c1ccc2ccccc2c1`, the outcome was inactive.

As for `CN(C(=O)CN1C(=O)COc2cc(Cl)c(Cl)cc21)[C@@H](CN1CCCC1)c1ccc(-c2cccc(C(N)=O)c2)cc1`, the call was inactive.

Tested on in the next experiment: not listed separately
The experiment can be described thus: Primary fluorescence-based thiol-reactive (MSTI) qHTS assay for identification of artifact compounds. (AID 1845221). Note: nearly all actives have a fitted effect of over 65% in size. Note: potency is the fitted concentration of half-maximal effect. As to conditions: MSTI thiol-reactivity probe, 1 h; series mostly up to 53.8 µM. A digest of the protocol: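 MSTI probe at 4 uM final in 2% DMSO/PBS pH 7.4; compounds, 1 h at room temperature in dark. Fluorescence Ex/Em 525/598 nm, normalised to Acetyl-MSTI and MSTI, fitted to 4-parameter Hill.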
In the case of `C=CC(C)(C)C12C=C(O)C(=O)N3/C(=C\c4cnc[nH]4)C(=O)NC31N(OC)c1ccccc12` (centres undefined), the Potency was 4.12 µM (active).

Turning to `FC(F)(F)c1ccc(N2CCNCC2)nc1Cl`, the Potency result was “inactive”.

As to `CC1=CC2/C=C(\C)CCC(O)C(O)C(O)CC(=O)C23C(=O)NC(CC(C)C)C3C1C` (centres undefined), the Potency entry was “inactive”.

Take `O=C(NCCN1CCC2(CC1)C(=O)NCN2c1cccc(F)c1)c1ccc2ccccc2c1`: the Potency result is “inactive”.

With `CN(C(=O)CN1C(=O)COc2cc(Cl)c(Cl)cc21)[C@@H](CN1CCCC1)c1ccc(-c2cccc(C(N)=O)c2)cc1`, the Potency entry is “inactive”.

A further experiment relates to Nanoluciferase (engineered Oplophorus gracilirostris luciferase). The experiment can be described thus: Primary Nanoluciferase (NLuc) qHTS assay for identification of artifact compounds. (AID 1845222). As to conditions: NLuc-conditioned medium, Nano-Glo luminescence, 5 min; series mostly up to 54.1 µM. An outline of the steps:
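Luminescence read-out of secreted NLuc in S16 cell conditioned medium (1:55); compounds tested with 15 min RT preincubation, then Nano-Glo substrate 1:100, 5 min. % inhibition vs no-enzyme and DMSO controls, 4-parameter Hill fit.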
Regarding `C=CC(C)(C)C12C=C(O)C(=O)N3/C(=C\c4cnc[nH]4)C(=O)NC31N(OC)c1ccccc12` (centres undefined), the Potency result was “inactive”.

`FC(F)(F)c1ccc(N2CCNCC2)nc1Cl`: the Potency result is “inactive”.

In the case of `CC1=CC2/C=C(\C)CCC(O)C(O)C(O)CC(=O)C23C(=O)NC(CC(C)C)C3C1C` (centres undefined), the Potency result is “inactive”.

In the case of `O=C(NCCN1CCC2(CC1)C(=O)NCN2c1cccc(F)c1)c1ccc2ccccc2c1`, the Potency entry was “inactive”.

Consider `CN(C(=O)CN1C(=O)COc2cc(Cl)c(Cl)cc21)[C@@H](CN1CCCC1)c1ccc(-c2cccc(C(N)=O)c2)cc1`, for which the Potency result was “inactive”.

Another experiment has as its system CRL-7250. The experiment can be described thus: qHTS assay to identify novel small-molecules to repurpose for Merkel cell carcinoma treatment (AID 1296009). Note: nearly all actives have a fitted effect of over 60% in size. As to conditions: MCC and control cell lines, CellTiter-Glo viability, 72 h; series mostly up to 92 µM. A digest of the protocol:
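Cells exposed to NPC (8-point) and MIPE (11-point) compound dilutions for 72 hr at 37 degree celsius; viability read by CellTiter-Glo luminescence, normalized to no-cell and DMSO in-plate controls.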
On to `c1cc(-c2cnn3cc(-c4ccc(N5CCNCC5)cc4)cnc23)c2cccnc2c1`, for which the Potency result was “inactive”.

On to `CS(=O)(=O)c1ccc(Oc2cc(F)cc(C#N)c2)c2c1[C@H](O)C(F)(F)C2`, for which the Potency entry is “inactive”.

Take `COc1cc(S(C)(=O)=O)ccc1Nc1nc2ccc(-c3ccc(NC(=O)[C@H](C)c4ccc(F)cc4)cc3)cn2n1`: the Potency result is “inactive”.

As to `CO[C@@H]1COCC[C@@H]1N[C@@H]1CC[C@@](C(=O)N2CCc3ncc(C(F)(F)F)cc3C2)(C(C)C)C1`, the Potency result is “inactive”.

Turning to `CC(C)N(C[C@H]1O[C@@H](n2cnc3c(N)ncnc32)[C@H](O)[C@@H]1O)C1CC(CCc2nc3ccc(C(C)(C)C)cc3[nH]2)C1` (some centres undefined), the Potency entry was “inactive”.

As to `CCNC1(C(N)=O)CCN(c2ncnc3c2nc(-c2ccccc2Cl)n3-c2ccc(Cl)cc2)CC1`, the Potency entry is “inactive”.

Consider `O=C(CCc1ccc(O)cc1)c1c(O)cc(O)cc1O`, for which the Potency result was “inactive”.

For `N#Cc1ccc(COC[C@H]2O[C@@H](n3c(NCc4ccc(Cl)c(Cl)c4)nc4c(N)ncnc43)[C@H](O)[C@@H]2O)cc1`, the Potency entry is “inactive”.

On to `NC1CCC(N[C@@H]2C[C@H]2c2ccccc2)CC1` (some centres undefined), for which the Potency entry was “inactive”.

In the case of `Cc1c(F)cc(C(=O)NC2CC2)cc1-c1ccc(C(=O)NCC(C)(C)C)cn1`, the Potency result was “inactive”.

On to `CC(=O)C1=C(O)C=C2Oc3c(C(C)=O)c(O)c(C)c(O)c3[C@]2(C)C1=O`, for which the Potency result was “inactive”.

As for `OC[C@H]1O[C@@H](Oc2cc(O)cc(/C=C/c3ccc(O)cc3)c2)[C@H](O)[C@@H](O)[C@@H]1O`, the Potency entry is “inactive”.

On to `CNc1nc(C)nc(N[C@H]2CCC[C@@H](C(=O)NCc3ccc(C#N)cc3C(F)(F)F)C2)n1`, for which the Potency entry is “inactive”.

As to `CC(=O)O[C@@H]1C[C@@H](C)[C@](O)(CCC2=CC(=O)OC2)[C@@]2(C)CCCC(C)(C)C12` (some centres undefined), the Potency result is “inactive”.

As for `CCC(CC)CC1(C(=O)Nc2ccccc2SC(=O)C(C)C)CCCCC1`, the Potency entry was “inactive”.

Consider `CCS(=O)(=O)N1CCC([C@@H](C)n2c(C)c(C(=O)NCc3c(OC)cc(C)[nH]c3=O)c3ccccc32)CC1`, for which the Potency entry is “inactive”.

As for `O=C1C(c2c(O)[nH]c3ccccc23)=Nc2ccccc21`, the Potency result is “inactive”.

Regarding `COc1ccc2cc(OCC3(C(=O)O)CN(C(=O)c4ccc(F)cc4)C3)ccc2c1`, the Potency entry is “inactive”.

For the compound `COCCOc1ccc(N2CCN(CCn3ncc4c3nc(N)n3nc(-c5ccco5)nc43)CC2)cc1`, the Potency entry was “inactive”.

As to `COc1ccc(-c2cnc3c(-c4cccc5ncccc45)cnn3c2)cc1`, the Potency result was “inactive”.

In the case of `CCN(c1cc(C#CCN2CCOCC2)cc(C(=O)NCc2c(C)cc(C)[nH]c2=O)c1C)C1CCC(N(C)CCOC)CC1` (centres undefined), the Potency entry was “inactive”.

As to `CC[C@@](C)(Nc1ccnc(-c2c[nH]c3ncccc23)n1)C(=O)NCC(F)(F)F`, the Potency result is “inactive”.

As to `CCCOc1ccn2c(C(C)=O)cc(-c3ccccc3S(C)(=O)=O)c2c1`, the Potency entry is “inactive”.

Consider `C=C1C(=O)OC(CCCCCCCC)C1C(=O)O` (centres undefined), for which the Potency entry is “inactive”.

With `Cn1nccc1Nc1nccc(-c2ccn([C@H](CO)c3ccc(Cl)c(F)c3)c(=O)c2)n1`, the Potency result is “inactive”.

In the case of `COCCCc1sc(-c2ccccc2)nc1C(=O)Nc1ccccc1-c1nc2cc(CN3CCCC3)cnc2s1`, the Potency result is “inactive”.

As to `Cc1cccc(Oc2cnc(=O)[nH]c2)c1`, the Potency entry is “inactive”.

Turning to `CCNCc1nc2c(N)nc3ccccc3c2n1CC(C)(C)O`, the Potency entry was “inactive”.

Regarding `COc1cc(-c2cc(-c3ccc(N4CCNCC4)cc3)cnc2C)cc(OC)c1OC`, the Potency result is “inactive”.

In the case of `CCNC(=O)CCC/C=C\C[C@@H]1[C@@H](/C=C/C(O)CCc2ccccc2)[C@@H](O)C[C@@H]1O` (some centres undefined), the Potency result is “inactive”.

Regarding `N#Cc1cccc(-c2c[nH]c3ncnc(N4CCOCC4)c23)c1`, the Potency entry is “inactive”.

For the compound `CCCCOc1nc(N)c2c(n1)N(Cc1cccc(CN3CCCC3)c1)CC(=O)N2`, the Potency result is “inactive”.

Consider `Cc1c(-c2ccnn2C)cc(C(=O)NCc2ccc(S(C)(=O)=O)cn2)c(=O)n1-c1cccc(C(F)(F)F)c1`, for which the Potency entry was “inactive”.

For the compound `Cc1nn(C)c2c1C(c1ccc(C(F)(F)F)cc1)C(C#N)=C(N)O2` (centres undefined), the Potency result was “inactive”.
